# Compound activity: PubChem BioAssay, several laboratories
# CYP2C9 act: CYP2C9 (human) activation. P11712. recombinant CYP2C9, luciferin-H conversion, luminescence; hits give high values; factor 1 = untreated enzyme, 0 = blocked. activation factor at 5 µM. 96,000 tested, 1.4% active. AID 1024;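 active means activation factor of 2 or more for CYP2C9 at a 5 µM dose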
# Target sequence (P11712 whole entry, looked up): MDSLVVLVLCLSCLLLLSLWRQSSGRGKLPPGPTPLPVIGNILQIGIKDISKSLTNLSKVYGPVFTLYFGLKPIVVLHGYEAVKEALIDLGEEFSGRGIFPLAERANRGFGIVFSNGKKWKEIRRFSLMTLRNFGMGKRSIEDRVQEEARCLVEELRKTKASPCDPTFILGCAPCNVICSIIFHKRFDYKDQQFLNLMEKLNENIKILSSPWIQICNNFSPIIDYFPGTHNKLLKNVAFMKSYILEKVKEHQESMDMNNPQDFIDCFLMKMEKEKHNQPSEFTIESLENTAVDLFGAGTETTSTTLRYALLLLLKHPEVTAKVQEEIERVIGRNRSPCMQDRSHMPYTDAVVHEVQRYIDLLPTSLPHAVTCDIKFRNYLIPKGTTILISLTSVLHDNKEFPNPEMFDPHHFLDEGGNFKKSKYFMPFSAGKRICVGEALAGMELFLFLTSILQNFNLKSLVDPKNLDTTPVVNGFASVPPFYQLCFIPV
# PLK1 inh: PLK1 (human) kinase inhibition; 97,000 tested, 0.53% active; AID 619; recombinant PLK1 kinase, TR-FRET peptide phosphorylation; inhibition, % at 10 µM; P53350;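 active means inhibition of 50% or more in the single-concentration screen; inactive means inhibition below 50%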
# Plk1 PBD FP: blocks phosphopeptide binding to human Plk1 polo box domain; Plk1 PBD phosphopeptide binding, fluorescence polarization; 97,000 tested, 0.13% active; P53350; inhibition, %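 (tested at about 20 µM)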; AID 693; in the data active means inhibition above about 34%, passing the limit was not always enough
# CYP2C19 inh: human CYP2C19 inhibition; 96,000 tested, 21% active; CYP2C19 Supersomes, luciferin-H EGE luminescence, 30 min; AID 778; inhibition, % at 5 µM;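 active means CYP2C19 inhibition above a set limit at 5 µM in the primary screen, cut at about 50% in these data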
# CYP2C19 act: activators of human cytochrome P450 2C19; P33261; recombinant CYP2C19, luciferin-H EGE luminescence; hits give high values; 0 = fully inhibited enzyme, 1 = untreated enzyme; 96,000 tested, under 10 active; activation factor at 5 µM;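 active means activation factor of at least 2 at 5 µM in the primary screen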
# CYP2C9 inh: blocks human cytochrome P450 2C9; P11712; CYP2C9 Supersomes, luciferin-H conversion, luminescence; inhibition, % at 5 µM; 96,000 tested, 20% active;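 active means blocking of liver enzyme CYP2C9 beyond about 50% at 5 µM, limit read from the data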
# Hits are given with their value; i = inactive; nt = not tested or not shown. In the library only some 28% were active in any assay of this set; here they are far more common.
SMILES,CYP2C9 act,PLK1 inh,Plk1 PBD FP,CYP2C19 inh,CYP2C19 act,CYP2C9 inh
Cc1cc(C(=O)N/N=C/c2cc(Br)ccc2OC(=O)c2ccccc2)n[nH]1,i,i,i,i,i,61
Cn1c(SCC(=O)N2CCOCC2)nc2sc3c(c2c1=O)CCCC3,i,i,i,59.8,i,87.8
CS(=O)(=O)Nc1ccccc1C(=O)O,i,nt,nt,i,i,i
O=C(CS(=O)(=O)Cc1ccccc1)N1CCc2ccccc21,2.1,i,i,i,i,i
COc1ccccc1/C=C/CN1CCN(c2ccccc2)CC1,i,i,i,82,i,i
O=C(O)c1ccccc1C(=O)NCc1ccc(F)cc1,i,i,i,i,i,i
O=C(Nc1ccc(-c2nnc(-c3ccco3)o2)cc1)C(c1ccccc1)c1ccccc1,i,i,i,i,i,72
O=C(COc1ccccc1)NCC(c1cccs1)N1CCOCC1 (configuration not stated),nt,i,i,nt,nt,nt
Cc1ccc(C(=O)CC2(O)C(=O)N(C)c3ccccc32)o1 (configuration not stated),i,63.4,i,i,i,i
CCOC(=O)/C(=N/Nc1ccc(Cl)cc1)S(=O)(=O)c1ccc(Cl)cc1,i,i,i,i,i,i
C=C(C)Cn1c(C2CC(=O)N(Cc3ccccc3)C2)nc2ccccc21 (configuration not stated),i,nt,nt,55,i,71
NC1=NS(=O)(=O)NC1c1cccc(Cl)c1 (configuration not stated),i,i,i,i,i,i
CCCCN1C(=O)C(O)(CC(=O)c2c(C)n[nH]c2C)c2cc(Br)ccc21 (configuration not stated),i,i,i,80.8,i,i
OC(CN1CCN(c2ccccc2)CC1)c1ccc2c(c1)CCN2 (configuration not stated),i,i,i,i,i,i
CN1CCc2c(sc3c2c(=O)n(-c2ccccc2)c2nnc(SCc4ccc(Cl)cc4)n32)C1,i,i,i,i,i,i
Cn1c(Cn2nnc3ccccc32)nnc1SCC(N)=O,i,i,i,i,i,i
Cc1cc(C)cc(NC(=O)c2snc3c(=O)[nH]cnc23)c1,i,i,i,i,i,i
COc1cc(S(=O)(=O)N2CCC(c3nc4ccccc4s3)CC2)ccc1S(=O)(=O)NC1CCCC1,nt,i,i,nt,nt,nt
Cc1ccc(C)c2c1[nH]c1ccccc12,i,i,i,86.2,i,i
CCSc1nnc(NC(=O)C2Cc3ccccc3CN2C(=O)c2ccco2)s1 (configuration not stated),i,i,i,i,i,53
CCOc1ccc(S(=O)(=O)NN)cc1,i,i,i,i,i,i
COc1cccc(-c2cc(C(=O)NCCCn3ccnc3)no2)c1,i,i,i,80,i,71
CC(NC(=O)CCl)c1ccc(Cl)c(Cl)c1 (configuration not stated),i,i,i,86,i,i
COc1ccc(-c2cc3nc(C)cc(NCCO)n3n2)cc1,i,i,i,i,i,i
Cc1ccc(CNC(=O)C2CCN(S(=O)(=O)c3cccs3)CC2)o1,nt,i,i,nt,nt,nt
SMILES,CYP2C9 act,PLK1 inh,Plk1 PBD FP,CYP2C19 inh,CYP2C19 act,CYP2C9 inh
O=C(CS(=O)(=O)Cc1ccccc1)Nc1ccccn1,nt,i,i,nt,nt,nt
CCOC(=O)c1c(NC(=O)c2ccc(C)cc2)sc2c1CC(C)(C)OC2,i,i,i,i,i,i
Cn1c(=O)c2c(nc(SCc3cc4c(cc3Cl)OCO4)n2C)n(C)c1=O,i,nt,nt,i,i,i
O=C(CSc1n[nH]c(-c2ccncc2)n1)NCCc1ccccc1,i,i,i,91.9,i,96.8
CSCCC(NC(=O)c1ccco1)C(=O)OC(C)C(=O)NC(=O)NC1CCCCC1 (configuration not stated),i,i,i,i,i,65
CCOC(=O)Cn1c(=O)oc2cc(S(=O)(=O)NC(C)c3ccccc3)ccc21 (configuration not stated),i,i,i,78,i,51
Cc1ccc(CN(CC(=O)NCCc2ccccc2)C(=O)CCCC(=O)Nc2cc(C)on2)cc1,i,i,i,60,i,62
COC(=O)c1ccc(NC(=S)Nc2ccccc2)cc1,i,i,i,52,i,i
O=C(NCCN1C(=O)C2C3C=CC(C3)C2C1=O)NCc1ccccc1 (configuration not stated),i,54,i,i,i,i
COC(=O)c1ccc(C2C(C(C)=O)=C(C)Nc3ncnn32)cc1 (configuration not stated),i,i,i,96,i,i
CCOc1cc(OCC)cc(C(=O)Nc2cccnc2)c1,i,nt,nt,i,i,i
O=C(CSc1n[nH]c(-c2ccccc2)n1)Nc1ncc(Br)cc1Br,i,i,i,86.8,i,88.0
Cc1ccc2[nH]c3c(c2c1)CN(C(=O)CN1CCN(c2cccc(C)c2C)CC1)CC3,i,i,i,i,i,89
Cc1ccc(NC(=O)c2ccccc2Cl)c(Cl)c1,2.2,i,i,i,i,i
C=CCN=c1sc(C(=O)OC)cc(=O)n1CC=C,i,i,i,52,i,i
CCC(=O)Nc1ccc(C(=O)Nc2cccnc2)cc1,i,i,i,i,i,i
C#CCOC(=O)CCCNc1ccc([N+](=O)[O-])cc1[N+](=O)[O-],i,i,i,62,i,58
O=C(NCC1CCCO1)Nc1ccc(Cl)cc1 (configuration not stated),i,i,i,i,i,i
CCCCOCC(O)Cn1c(C)nc2ccccc21 (configuration not stated),i,i,i,i,i,i
CCc1cc2ccc(C)cc2nc1SCC(=O)N1CCN(C(=O)c2ccco2)CC1,i,i,i,65,i,94
CC(C)(C)OC(=O)NNC(=S)NCc1ccc(Cl)cc1,i,i,i,57,i,55
O=C(COC(=O)C1COc2ccccc2O1)Nc1ccc2c(c1)CCC2 (configuration not stated),i,i,i,i,i,i
COC(=O)c1ccc(CN(C)S(=O)(=O)c2ccc(C)cc2)o1,i,nt,nt,91,i,58
COc1ccccc1-n1nnnc1SCC(=O)Nc1ccccn1,i,i,i,i,i,i
Cc1ccc(Cl)cc1N1CCN(CC(=O)Nc2ccc3[nH]c(=O)[nH]c3c2)CC1,i,i,i,i,i,i
CCOC(=O)NC(NCCc1ccccc1)(C(F)(F)F)C(F)(F)F,i,i,i,63,i,53
CCN(Cc1ccccc1)C(c1ccc(C(F)(F)F)cc1)c1nnnn1C(C)(C)C (configuration not stated),nt,i,i,nt,nt,nt
CCc1ccc(NC(=O)c2ccc(C3SCC(=O)N3CCc3ccccc3)cc2)cc1 (configuration not stated),i,i,i,i,i,66
